# Experimental data from PubChem BioAssay AID1220 (Sanford-Burnham Center for Chemical Genomics, 2008).
# The whole screen tested about 190,000 compounds, of which about 1,300 (0.68%) were called active. Rule as the data show it: active = inhibition above about 50%; inactive = the rest. This excerpt belongs to a sample that is enriched for actives.
# Biological target: Mannose-6-phosphate isomerase (Homo sapiens) (UniProt P34949)
# Test: MPI inhibition at elevated mannose 6-phosphate – biochemical, fluorescence intensity, high mannose 6-phosphate, primary screen (AID 1220)
# Conditions: recombinant PMI enzyme, coupled fluorescence intensity; at 20 µM; active compounds read high
# Sequence of Mannose-6-phosphate isomerase (Homo sapiens) (P34949 whole entry, looked up): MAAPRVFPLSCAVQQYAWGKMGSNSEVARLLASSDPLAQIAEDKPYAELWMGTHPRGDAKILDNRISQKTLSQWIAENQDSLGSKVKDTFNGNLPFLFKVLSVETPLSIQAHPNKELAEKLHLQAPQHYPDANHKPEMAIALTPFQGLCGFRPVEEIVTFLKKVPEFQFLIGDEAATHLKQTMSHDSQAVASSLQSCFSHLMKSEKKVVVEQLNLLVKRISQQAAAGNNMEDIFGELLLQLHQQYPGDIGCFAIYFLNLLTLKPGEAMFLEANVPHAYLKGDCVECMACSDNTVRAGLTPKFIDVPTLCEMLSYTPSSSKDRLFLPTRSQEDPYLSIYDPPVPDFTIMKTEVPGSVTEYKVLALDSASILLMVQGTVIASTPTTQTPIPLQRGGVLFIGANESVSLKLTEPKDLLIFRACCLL
row,Compound,inhibition
1,CN(CCO)c1cc(N2CCC3(CC2)OCCO3)c2nonc2c1[N+](=O)[O-],34.9% (inactive)
2,COc1ccccc1/C=N/Nc1cc(N(C)C)nc(N(C)C)n1,63.4% (active)
3,O=C(NC(c1ccccc1)c1cc(Cl)c2cccnc2c1O)c1cccnc1 (stereo not drawn),23.4% (inactive)
4,Cc1cc(C)cc(OCC(=O)OCCN2C(=O)c3ccccc3C2=O)c1,11.5% (inactive)
5,COc1cc(C=C(c2nc3ccccc3s2)c2nc3ccccc3s2)cc(OC)c1O,54.4% (active)
6,CCc1c(C(=O)Nc2ccc(OC)c(Cl)c2)[nH]c(C)c1C(C)=O,-0.2% (inactive)
7,Clc1nssc1=Nc1ccccc1,36.5% (inactive)
8,CCc1cccc(NC(=O)c2snc3c(=O)[nH]cnc23)c1,7.2% (inactive)
9,Cc1csc(=Nc2cccnc2)n1Cc1ccco1,2.8% (inactive)
10,COc1ccccc1OCc1ccc(C(=O)OCC2CCCO2)o1 (stereo not drawn),-2% (inactive)
11,COc1cc(OC)cc(C(=O)NC(C(=O)O)C23CC4CC(CC(C4)C2)C3)c1 (stereo not drawn),-4.9% (inactive)
12,CCOc1ccc(C(=O)N[C@H](C(=O)Nc2ccc(OC)c(S(=O)(=O)N3CCOCC3)c2)C(C)C)cc1,10.3% (inactive)
13,COc1cc(/C=C(/C#N)c2nc3ccccc3[nH]2)ccc1Oc1ncccc1[N+](=O)[O-],11.5% (inactive)
14,CCOC(=O)c1ccc(NC(=O)C(C)N2C(=O)c3ccccc3C2=O)cc1 (stereo not drawn),5% (inactive)
15,Cc1ccc(NC2=CC(=O)C(=O)c3ccccc32)cc1,56.2% (active)
16,Cc1cc(NC(=O)NC2(C(F)(F)F)Oc3ccc(Cl)cc3O2)no1 (stereo not drawn),12.7% (inactive)
17,CCn1c(=O)c(C(=O)NNS(=O)(=O)c2ccc(Cl)cc2)c(O)c2ccccc21,-7.4% (inactive)
18,O=C(CN1CCN(c2ccc(O)cc2)CC1)Nc1cc(S(=O)(=O)N2CCCC2)ccc1Cl,45.4% (inactive)
19,CCCN1CCN(CCCNC(=O)CCn2nc(-c3ccccc3)ccc2=O)CC1,-12.2% (inactive)
20,CCN1C(=O)c2cccc3c(NC(=O)c4ccc(S(=O)(=O)N(C)C)cc4)ccc1c23,13.6% (inactive)
21,Cc1ccc(C(=O)Nc2ccc(C(=O)N/N=C/c3c[nH]c4ccccc34)cc2)cc1,11.4% (inactive)
22,COc1cc(CN2CCN(Cc3ccc(SC)cc3)CC2)cc(OC)c1O,62.1% (active)
23,Cc1ccn2cc(C(=O)Nc3ccc4c(c3)OCCO4)nc2c1,8.6% (inactive)
24,Cc1[nH]n(-c2ccccc2)c(=O)c1C(c1ccccc1C(=O)O)c1c(C)[nH]n(-c2ccccc2)c1=O,-21.9% (inactive)
25,COC(=O)C1=C(C)OC(N)=C(C#N)C1c1cccnc1 (stereo not drawn),0.3% (inactive)
26,COc1ccc(OC)c(-c2nnc(NC(=O)C(C)Sc3nncn3C)s2)c1 (stereo not drawn),91.6% (active)
27,COC(=O)C1Sc2[nH]c(=O)sc2C2c3ccccc3OC(=O)C12 (stereo not drawn),29.7% (inactive)
28,CCn1c(CNc2ccc(F)cc2)nnc1SCC(=O)N1CCCc2ccccc21,27.9% (inactive)
